Bioassay records: PubChem BioAssay, National Center for Advancing Translational Sciences (NCATS)
Rows were chosen to be rich in hits. Some 22% of all compounds tested hit in one or more screens of this group.
LmPK inhibitor – blocks Leishmania mexicana pyruvate kinase activity; actives 0.37% (n = 290,000); purified LmPK, Kinase-Glo ATP luminescence, 1 h; Potency, µM (series often up to 57.5 µM), for the others: at the highest dose activity change, negative = inhibition, usual class: inhibitors; further: potency means the concentration at half of the fitted maximal effect; on the % scale 0 is the no-effect control and ±100 the full control effect
Target sequence (Q27686 whole entry, looked up): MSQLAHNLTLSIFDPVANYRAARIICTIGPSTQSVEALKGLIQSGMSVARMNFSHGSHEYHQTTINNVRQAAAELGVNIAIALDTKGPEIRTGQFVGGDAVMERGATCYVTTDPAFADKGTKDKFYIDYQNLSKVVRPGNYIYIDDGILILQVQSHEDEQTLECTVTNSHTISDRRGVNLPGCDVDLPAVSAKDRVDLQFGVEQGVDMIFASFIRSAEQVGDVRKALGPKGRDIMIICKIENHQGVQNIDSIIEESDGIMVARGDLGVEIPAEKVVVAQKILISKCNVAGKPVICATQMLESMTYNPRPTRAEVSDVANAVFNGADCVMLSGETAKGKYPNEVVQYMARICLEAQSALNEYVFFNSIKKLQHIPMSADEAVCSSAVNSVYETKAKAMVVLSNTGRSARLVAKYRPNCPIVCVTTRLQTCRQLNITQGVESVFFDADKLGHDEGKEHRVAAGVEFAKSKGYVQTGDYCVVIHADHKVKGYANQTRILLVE
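Kinase-Glo luminescence read after 1 h RT reaction of 0.1 nM LmPK with 0.5 mM PEP and 0.1 mM ADP. Activity scaled between uninhibited and enzyme-free controls.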
Pf growth 96h – inhibits malaria parasite growth, 96 h. P. falciparum luciferase reporter growth, 96 h. Potency, µM (top dose mostly 28.7 µM), for the others: top-dose activity change, negative = inhibition, most hits filed as inhibitors. actives 6.9% (n = 320,000); further: potency means the concentration at half of the fitted maximal effect; on the % scale 0 is the no-effect control and ±100 the full control effect
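Parasite growth measured via integrated firefly luciferase reporter in P. falciparum. Infected erythrocytes at 2% hematocrit, 0.05% parasitemia final were treated 96 hours at 37 C under 5% CO2, and luminescence was read.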
Shiga toxin inh – blocks Shiga toxin action in Vero cells; Vero cells, Shiga toxin protein synthesis inhibition reporter; AID 2315; inhibition, % at 38.7 µM; actives 9.2% (n = 290,000); in the data active means inhibition mostly above about 28%, no sharp cut-off; inactive means mostly below about 43%; further: 0% is about no effect
Pf growth 48h – P. falciparum growth inhibition at 48 hours (one generation); P. falciparum luciferase growth in erythrocytes, 48 h; Potency, µM (titrated, usually from 28.7 µM), for inactives: at the highest dose activity change, negative = inhibition, actives largely listed as inhibitors; actives 5.9% (n = 310,000); AID 504832; further: potency means the concentration at half of the fitted maximal effect; on the % scale 0 is the no-effect control and ±100 the full control effect
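Luciferase-expressing P. falciparum in infected erythrocytes (2% hematocrit, 0.1% parasitemia final) in RPMI 1640/0.5% Albumax were exposed to compound for 48 hours at 37 C, 5% CO2; growth read as luminescence.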
CHX counter – counter-screen for Shiga toxin inhibitors: cycloheximide protein synthesis inhibition | cell reporter, cycloheximide protein synthesis inhibition counterscreen | max response, % | actives 12% (n = 300,000) | AID 2314; in the data active means max response mostly above about 13%, no sharp cut-off; inactive means mostly below about 14%; further: read at 38.3 µM for the half of the compounds with a filed dose; 0% is about no effect
The depositor's hits bear a star; ? = inconclusive; / = no result given. Unless noted, the call rests on the fitted dose curve; in most records, active means well fitted inhibition curve with a large enough effect; inconclusive means small, poorly fitted or top-dose-only effect, or another doubt; inactive means no such curve, though single readings can be large or run the other way.

SMILES | LmPK inhibitor | Pf growth 96h | Shiga toxin inh | Pf growth 48h | CHX counter
O=c1c(O)c(-c2cccs2)oc2ccccc12 | -3% | -11% | 15 | -26% | 18*
O=C(Nc1ccc2c(c1)OCO2)[C@@H]1[C@@H]2C(=O)N(C3CCCCC3)C(=O)[C@@H]2C2c3ccccc3C=CN21 (some centres not stated) | -3% | -11% | -1 | ? | 0
CC(C)C(C(=O)OCC(=O)c1ccccc1)N1C(=O)C2C3C=CC(C3)C2C1=O (configuration not stated) | -2% | 12% | 38 | 9% | -2
COc1cccc(CC(=O)Nc2nc(C)cs2)c1 | 0% | 185% | 72* | 87% | 43*
O=S(Cc1ccccc1)CC(O)(c1ccc(Cl)cc1)c1ccc(Cl)cc1 (configuration not stated) | 8% | ? | -6 | ? | 12
O=C(CNc1cccc2ccccc12)N/N=C/c1ccc([N+](=O)[O-])o1 | 2% | 1.2µM* | 14 | 3.3µM* | 10*
COC(=O)CNC(=O)c1sc2ncn(CC(=O)Nc3ccc(C)c(Cl)c3)c(=O)c2c1C | -4% | ? | -10 | -16% | -4
Cc1nn(-c2ccc(F)cc2)c(Cl)c1C(=O)NCC1CCCO1 (configuration not stated) | / | ? | / | -24% | /
c1ccc(Cn2c(CSc3nnnn3-c3ccccc3)nc3ccccc32)cc1 | 0% | 15µM* | -14 | ? | -3
O=C(CSCc1ccc(Cl)cc1)c1ccco1 | -4% | 27% | 73 | 2% | 21*
Oc1ccc2ccccc2c1CNc1ccc(Br)cn1 | -4% | ? | 66* | -9% | 46*
O=C(N[C@@H](Cc1c[nH]c2ccccc12)C(=O)O)c1ccccc1Cl | -2% | 0% | -17 | 3% | -1
CCOC(=O)Cc1cc(=O)c2cc(C)ccc2[nH]1 | -1% | ? | -8 | ? | -4
COc1ccccc1NC(=O)Nc1ccc2c(c1)nnn2C | 4% | 9.3µM* | 50* | / | 57*
CC(=O)N1c2ccccc2Sc2ccccc21 | 8% | ? | -7 | 0% | 0
COc1ccc(-c2ccc(SCC(=O)NC3CCCCC3)nn2)cc1OC | -6% | 28% | 65* | 46% | 37*
CC1CCc2c(C(=O)NCC3CCCO3)csc2C1 (configuration not stated) | -2% | -1% | 98* | 40% | 86*
CCCCc1cc(=O)oc2cc(C)cc(OCC(=O)O)c12 | 1% | 7% | -23 | 6% | -9
CC(C)N(Cc1ccccc1)S(=O)(=O)c1cccs1 | 7% | 27% | 17 | -2% | -8
Cc1cc(C)cc(NC(=S)N2CC(C)OC(C)C2)c1 (configuration not stated) | -3% | 2.1µM* | -6 | -7% | -2
COc1ccc(CN2CC(=O)N(c3ccccc3C)C2=S)cc1OC | 2% | 96% | -9 | 9.3µM* | 0
Cc1cc(NC(=O)C2CC(=O)N(c3cccc(C)c3C)C2)no1 (configuration not stated) | -1% | -13% | 2 | 21% | -4
Cc1ccc(C(=O)COC(=O)c2cccc(NC(=O)c3ccc([N+](=O)[O-])cc3[N+](=O)[O-])c2)cc1 | -7% | 195% | 136* | -64% | 36*
Nc1cc(N)nc(CS)n1 | 1% | 5% | -6 | -5% | 0
O=C1NC2(CCCC2)C(=O)N1CC(=O)N(Cc1ccccc1)c1ccccc1 | / | 3% | / | ? | /
SMILES | LmPK inhibitor | Pf growth 96h | Shiga toxin inh | Pf growth 48h | CHX counter
CCCC1COC(Cn2cncn2)(c2ccc(Cl)cc2Cl)O1 (configuration not stated) | -9% | 10% | -14 | 12µM* | -12
O=C(COC(=O)C1CC1)Nc1ccc(OC(F)F)cc1 | 1% | 59% | 24* | / | 26*
CC1=C(C(=O)Nc2cccc(C(=O)NCc3ccc(F)cc3)c2)SCCO1 | -10% | ? | -7 | -2% | -7
COc1cc(/C=N/N=C(N)N)ccc1OCc1ccccc1Cl | -2% | 29% | 5 | 2.6µM* | 19
CCOc1ccc(NC(=O)CN(C)C(=O)Cn2cnc3c2c(=O)n(C)c(=O)n3C)cc1OCC | / | 26% | / | 0% | /
Cc1ccc2nc(-c3ccc(NC(=O)CCN4C(=O)c5ccccc5C4=O)cc3)sc2c1 | 1% | 59% | 79* | 218% | 55*
O=C(Nc1ccc2c(c1)C(=O)NC2=O)c1cc(Cl)ccc1Cl | -1% | 75% | 2 | 9% | -1
CC(C)(C)NC(=O)NC(=O)COC(=O)Cc1coc2ccc3ccccc3c12 | -2% | 31% | 35 | 3% | 4
CCn1cc(C(=O)O)c(=O)c2cc(F)c(N3CCN(C(=S)Nc4ccccc4OC)CC3)cc21 | -3% | -9% | 3 | ? | -2
